An excerpt weighted towards active compounds, which were near 1.3% of everything screened.
NPR1 activator: GC-A stimulated cGMP production enhancers – HEK293 GC-A cells, cGMP TR-FRET, EC30 ANP, primary screen. 0% at EC30 ANP, 100% saturating ANP. activation, % at 10 µM. 370,000 tested, 0.14% active. AID 1671463, 2021; in the data active means activation above about 40%
HIF activator: HIF pathway transcriptional activators, primary screen, cell-based, U2OS HRE-luciferase, luminescence; activation, % at 7.5 µM (by protocol); 300,000 tested, 0.32% active; U2OS HRE-luciferase reporter; normalized: DMSO 0%, desferrioxamine 100%;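 active means mean activation of at least 10% of the iron chelator positive control signal, with at least half of replicates also reaching 10%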
GC-B act: human GC-B receptor activators, primary screen, HEK293 GC-B cells, cGMP TR-FRET, EC30 CNP | Atrial natriuretic peptide receptor 2 (Homo sapiens), P20594 | 0% at EC30 CNP, 100% saturating CNP | activation, % at 10 µM | 370,000 tested, 0.11% active | AID 1920062, 2024;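 active means activation at 10 µM reaching about 35% in either raw or pattern-adjusted values, limit read from the data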
proKLK7 act: proKLK7 zymogen activators, primary screen, biochemical, fluorescence intensity; Kallikrein-7 (Homo sapiens), P49862; purified proKLK7, EDANS-DABCYL substrate fluorescence; 100% is mature enzyme control, 0% vehicle; activation, % at 7 µM; 370,000 tested, 0.9% active; AID 652039, 2013;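 active means activation above the mean of all tested compounds plus 3 SD, computed per campaign excluding outliers beyond control limits, cut at about 13% in these data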
Target sequence (P49862 whole entry, looked up): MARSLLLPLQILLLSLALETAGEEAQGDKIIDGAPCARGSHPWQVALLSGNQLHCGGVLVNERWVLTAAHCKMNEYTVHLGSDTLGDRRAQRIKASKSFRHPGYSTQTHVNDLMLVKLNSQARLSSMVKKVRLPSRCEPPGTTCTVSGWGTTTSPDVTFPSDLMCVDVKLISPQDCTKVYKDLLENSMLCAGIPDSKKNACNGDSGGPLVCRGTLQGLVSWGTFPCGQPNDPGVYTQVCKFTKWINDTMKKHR
KLK7 act conf: proKLK7 zymogen activators, confirmation, biochemical, fluorescence intensity, triplicate; shares compounds with proKLK7 act; purified proKLK7, EDANS-DABCYL substrate fluorescence; scaled: vehicle 0, mature enzyme 100; activation, % at 7 µM; 3,200 tested, 68% active;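 active means activation, as change over the incubation, above the mean of all tested compounds plus 3 SD, cut at about 13% in these data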
EDANS-DABCYL int: EDANS-DABCYL substrate optical interference, artefact control for kallikrein-7 zymogen activator project, biochemical, fluorescence intensity, high throughput; shares compounds with proKLK7 act; no enzyme, 4 h; solvent 0%, active enzyme control 100%; activation, % at 7 µM; 3,200 tested, 80% active; AID 686952, 2013;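 active means activation above the all-compound mean plus 3 SD, ignoring values outside control-based bounds, cut at about 4.8% in these data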;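 further: value is the 4 h activation minus the activation read at time zero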
K7 EDANS ctr: EDANS fluorescence interference in dose response, no enzyme. AID 720493. EC50, µM. 250 tested, 20% active. EDANS-DABCYL peptide fluorescence interference. shares compounds with proKLK7 act;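 active means compounds that raise the fluorescence signal in this interference counterscreen, with EC50 at or below 10 µM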;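 further: intact quenched peptide substrate alone read at 355 nm excitation and 520 nm emission; signal is fluorescence gain from T0 to T4 after four hours at room temperature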
Of the large screens only hits and unclear results are named; the others gave an inactive call (follow-up assays come after a bar, where shown).

Nc1cccc(-c2nc3ccc(N)cc3s2)c1	proKLK7 act 82 | KLK7 act conf 57 | EDANS-DABCYL int 75
CC1CC(C)CN(CCCNC(=O)c2cc3c(s2)-c2ccccc2OC3)C1 (stereo not given)	proKLK7 act 44 | KLK7 act conf inactive | EDANS-DABCYL int inactive
Cc1csc(NC(=O)c2ccc(COc3ccc(Cl)c(Cl)c3)o2)n1	none (no result: HIF activator)
CC(=O)OCC(=O)c1ccc2ccn(C(C)=O)c2c1	proKLK7 act 18 | KLK7 act conf 32 | EDANS-DABCYL int 32
Cc1ccc2nc3ccc(N4CCN(C)CC4)nn3c(=O)c2c1	proKLK7 act 40 | KLK7 act conf inactive | EDANS-DABCYL int 13
CCc1cc2c(=O)c(-c3nc4ccccc4n3C)c(C)oc2c(CN(CC)CC)c1O	proKLK7 act 16.2 | KLK7 act conf inactive | EDANS-DABCYL int 11.4
Fc1ccc(-c2nc3cnccn3c2NC2CCCC2)cc1	proKLK7 act 58 | KLK7 act conf 63 | EDANS-DABCYL int inactive | K7 EDANS ctr inactive
COc1ccc2c(c1)N=CN1CCc3c([nH]c4ccccc34)C3=NCC[C@@]321	none (no result: HIF activator, proKLK7 act)
COC(=O)c1cnn(-c2ccc(F)cc2F)c1/C=N/NC(=S)Nc1ccccc1	none (no result: HIF activator, proKLK7 act)
CC(=O)Nc1cccc(-c2cccc3nccn23)c1	proKLK7 act 18 (no result: HIF activator) | KLK7 act conf 24 | EDANS-DABCYL int 27
Cc1cc(=O)oc2c3c(cc(OCC(=O)NCC(=O)O)c12)OC(C)(C)CC3	proKLK7 act 43 | KLK7 act conf 66 | EDANS-DABCYL int 79
COc1ccc(CNC(=O)C[C@H]2C[C@H](C(=O)N3CCOCC3)[C@@]3(CCC4CCCC4)c4[nH]c5cc(-c6ccco6)ccc5c4CCN3C2=O)cc1OC	none (no result: HIF activator)
CNc1nc(-c2ccccc2)cc(C)c1S(C)(=O)=O	proKLK7 act 20 | KLK7 act conf inactive | EDANS-DABCYL int inactive
COC(=O)c1cc(-c2cccc(C(F)(F)F)c2)c(=O)n2c1CCC2	none (no result: HIF activator)
Nn1c(SCC(=O)Nc2ccccc2-c2ccccc2)nnc1-c1cc(-c2ccccc2)n[nH]1	none (no result: HIF activator)
CNc1cc(C)c(C#N)c2nc3ccccc3n12	proKLK7 act 33 | KLK7 act conf 93 | EDANS-DABCYL int 77
Cc1ccc2occ(/C=N/NC(=O)c3ccccc3Br)c(=O)c2c1	none
Cc1cccn2c(=O)c3cc(C(=O)NCc4ccco4)c(=N)n(C(C)C)c3nc12	proKLK7 act 26 | KLK7 act conf inactive | EDANS-DABCYL int inactive
COCCNC(=O)c1cccc2c(-c3cccc(C(N)=O)c3)coc12	none (no result: HIF activator)
CCNC(=O)N(C)[C@H]1C[C@H]2c3[nH]c4ccccc4c3CCN2C[C@H]1[C@H](C)O	proKLK7 act 17 (no result: HIF activator) | KLK7 act conf inactive | EDANS-DABCYL int inactive
CCc1nn(CC(=O)NCCN2CCOCC2)c(=O)c2cc3c(OC)cccc3n12	proKLK7 act 27.2 | KLK7 act conf 19.1 | EDANS-DABCYL int 28.4
Cc1cccc(-c2cc3nc(C)cc(C)n3n2)c1	none
Cc1sc(-c2ccncc2)nc1OC(=O)c1ccc(F)cc1F	proKLK7 act 14 | KLK7 act conf 13 | EDANS-DABCYL int 11 | K7 EDANS ctr inactive
C[C@@H](N)C(=O)Nc1ccc(Cl)cc1C(=O)c1ccc[nH]1	none (no result: HIF activator, proKLK7 act)
C=CCNC(=O)NC[C@@]1(C(=O)OC)CC(=O)N(C)[C@@H]1c1ccccc1	none (no result: HIF activator)
Nc1ccc(-c2nc3ccc(C(=O)O)cc3s2)cc1	proKLK7 act 79 | KLK7 act conf 75 | EDANS-DABCYL int 76
COc1cc(NC(=O)c2ccccc2-c2ccccc2)cc(OC)c1OC	none (no result: NPR1 activator, GC-B act, proKLK7 act)
CCC1OC23CCCCC2C(C#N)(C(=N)O3)C1(C#N)C#N (stereo not given)	proKLK7 act 14 | KLK7 act conf 68 | EDANS-DABCYL int 62
COC(=O)[C@]12C[C@H](CC(=O)NCC34CC5CC(CC(C5)C3)C4)C(=O)N(CCc3ccc(OC)c(OC)c3)C1=C[C@H](C1CCCC1)O[C@@H]2C	none (no result: HIF activator)
CC(=O)Nc1ccc(-c2nc3ccc(NC(C)=O)cc3o2)cc1	proKLK7 act 32.9 | KLK7 act conf 25.8 | EDANS-DABCYL int 15.8 | K7 EDANS ctr inactive
O=C(N/N=C/c1ccc(O)c(O)c1)c1cccc(S(=O)(=O)N2CCCCC2)c1	none
COc1cc2cc(C(c3nnnn3C(C)(C)C)N3CCc4ccccc4C3)c(=O)[nH]c2cc1OC (stereo not given)	proKLK7 act 25 | KLK7 act conf inactive | EDANS-DABCYL int inactive
Cc1cc(NCCOCCO)n2c(nc3ccccc32)c1C#N	proKLK7 act 48 | KLK7 act conf 85 | EDANS-DABCYL int 92
COC(=O)c1cc(-c2cccc(OCc3ccccc3)c2)c(=O)n2c1CCC2	none (no result: HIF activator)
O=C(c1cnn2c(C(F)(F)F)cc(-c3cccs3)nc12)N1CCN(C(c2ccccc2)c2ccccc2)CC1	none
S=C(c1ccc(-c2ccc(Br)cc2)o1)N1CCCCC1	none
COc1cccc2[nH]c3c(Cl)ncnc3c12	proKLK7 act 17 | KLK7 act conf 32 | EDANS-DABCYL int 31
Fc1ccc2[nH]c3c(Cl)ncnc3c2c1	none
O=C1[C@H]2C(c3ccccc3)=NN(c3ccccc3)[C@H]2C(=O)N1c1ccccc1	proKLK7 act 22.4 | KLK7 act conf inactive | EDANS-DABCYL int inactive
N#Cc1ccc2c(c1)nc1ccccn12	proKLK7 act 21 | KLK7 act conf 27 | EDANS-DABCYL int 23 | K7 EDANS ctr inactive
CCc1c(C2(O)CCCCC2)[nH]c2cnccc12	proKLK7 act 70 (no result: HIF activator) | KLK7 act conf inactive | EDANS-DABCYL int 16
N=C1/C(=C/c2cccn2Cc2ccc(F)cc2)C(=O)N=C2SC=CN12	proKLK7 act 28 | KLK7 act conf inactive | EDANS-DABCYL int 5.6
CC(=O)Nc1c(-c2ccc(C(F)(F)F)cc2)nc2ncccn12	none (no result: HIF activator)
O=C1OCCN1C(=O)[C@H]1[C@H](c2ccc(Cl)cc2)C(c2ccccc2)=NN1c1ccccc1	none (no result: HIF activator)
CC(=O)Nc1ccc(NC(=O)/C=C/c2ccc3c(c2)OCO3)cc1	proKLK7 act 18.9 | KLK7 act conf inactive | EDANS-DABCYL int 22.1
CCCCCC(=O)Nc1c(-c2ccc(OC)cc2)c(=O)c2ccccc2n1C	proKLK7 act 17 | KLK7 act conf inactive | EDANS-DABCYL int inactive
CC[C@@H]1C(c2ccc(F)cc2)=NN(c2ccccc2)[C@H]1C(=O)N1CCOC1=O	proKLK7 act 81.0 (no result: HIF activator) | KLK7 act conf 64.4 | EDANS-DABCYL int 53.7 | K7 EDANS ctr 7.35
C[C@H]1[C@@H](OC(=O)Nc2ccc(Cl)cc2)CC[C@@]23CCCN2C(=O)CCC[C@@H]13	none (no result: HIF activator, proKLK7 act)
